# Experimental data taken from ChEMBL document CHEMBL3433997, “St. Jude Leishmania screening dataset” (2016).
# Target: Solute carrier family 2, facilitated glucose transporter member 1 (Homo sapiens) (UniProt P11166)
# Experiment: ST_JUDE_LEISH: Cytotoxicity at 2uM final concentration against transgenic Leishmania Mexicana promastigotes LmGLUT1 that are glucose transport deficient and complemented with the human glucose transporter GLUT1. Activity is measured by DNA content using SYBR green in vitro
# Format: functional
# Solute carrier family 2, facilitated glucose transporter member 1 (Homo sapiens), sequence (P11166 whole entry): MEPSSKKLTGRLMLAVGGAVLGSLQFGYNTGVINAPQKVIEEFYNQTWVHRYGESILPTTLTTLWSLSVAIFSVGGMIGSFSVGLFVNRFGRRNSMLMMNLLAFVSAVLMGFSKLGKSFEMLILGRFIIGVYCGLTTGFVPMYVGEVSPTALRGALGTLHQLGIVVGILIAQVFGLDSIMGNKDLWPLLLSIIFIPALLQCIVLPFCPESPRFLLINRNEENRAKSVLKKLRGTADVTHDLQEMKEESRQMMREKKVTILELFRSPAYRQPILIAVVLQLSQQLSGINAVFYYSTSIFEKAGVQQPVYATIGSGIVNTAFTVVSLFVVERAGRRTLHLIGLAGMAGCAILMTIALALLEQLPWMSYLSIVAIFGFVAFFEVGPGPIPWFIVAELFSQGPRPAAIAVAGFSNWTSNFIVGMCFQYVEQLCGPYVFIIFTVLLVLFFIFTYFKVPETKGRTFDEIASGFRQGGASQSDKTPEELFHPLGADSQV
row,SMILES,inhibition [%]
1,O=C(/C=C/c1cc([N+](=O)[O-])ccc1Cl)N1CCC(CCN2CCC(c3c[nH]c4ccccc34)CC2)CC1,2.1
2,O=C(Nc1ccc(OC2CCN(Cc3ccsc3)C2)c(Cl)c1)c1ccc2ncccc2c1 (stereo not given),-0.7
3,C=CCc1ccccc1OCC(O)CN(C1CCCCC1)C1CCCCC1 (stereo not given),-1.79
4,CC(=O)c1ccc2nc[nH]c(=O)c2c1,99.2
5,CC(C)S(=O)(=O)N1CCN(Cc2ccc3c(c2)nc(NC(=O)c2ccsc2)n3C[C@H](O)c2ccccc2)CC1,2.63
6,Cc1ccc(/C=C/C(=O)N2CCC(CCN3CCC(c4c[nH]c5ccccc45)CC3)CC2)cc1C,1.87
7,Cc1nc(N)nc(N)c1OCCCCCCOc1ccccc1,2.38
8,CCNc1cc(C(=O)N[C@@H](Cc2ccccc2)[C@H](O)CNCc2cccc(-n3ccnc3)c2)cc(N2CCCC2=O)c1,-1.37
9,N[C@@H](CCNC1CCN(c2cccc(C(F)(F)F)c2)CC1)Cc1ccc(F)c(F)c1,99.5
10,CN(C)c1ccc(CN2CCC(NC(=O)c3ccc(-c4ccccc4Cl)s3)CC2)cc1,2.51
11,Cc1cc(-c2ccc3c(c2)CCN(CCCOc2ccc4c(c2)CCN4C(=O)/C=C/c2ccccc2Cl)CC3)no1,5.8
12,NC1CCCN(Cc2cccc(-c3ccc(-c4nc5ccccc5[nH]4)s3)c2)C1 (stereo not given),0.99
13,COc1cc(CCOc2c(C)nc(N)nc2N)cc(OC)c1OC,-0.69
14,S=C(NCCCCCN1CCC(c2c[nH]c3ccccc23)CC1)Nc1cc(Cl)cc(Cl)c1,0.38
15,Cc1c(C)n(C2CCCC2)c2ncnc(OC3CCN(CC(=O)NCC4CC4)CC3)c12,7.05
16,Cn1cncc1C(=O)Nc1cccc(-c2ccc(-c3nc4ccccc4[nH]3)cc2)c1,-2.56
17,CCN(CC)Cc1cc(Nc2c3ccc(Cl)cc3nc3cccc(OC)c23)ccc1O,7.41
18,Cc1cccc(NC(=O)NCc2ccccc2)n1,1.62
19,Cc1ccccc1C1CCN(C2CCC(NC(=O)/C=C/c3ccccc3C(F)(F)F)CC2)CC1 (stereo not given),3.47
20,O=C(NCCN1CCCCC1)c1ccc(Nc2nccc(Nc3ccc(Oc4ccccc4)cc3)n2)cc1,7.53

row,SMILES,inhibition [%]
1,CCOC(=O)Cn1ccc2c(NCc3ccccc3)nc(C)nc21,0.48
2,Cc1cc(-c2ccc(O)c(CNC3CCCCC3)c2)cnc1N,0.43
3,CCCCCCCN1CC[C@@H](CCCc2ccnc3ccc(OCCCCN/C(N)=N/O)cc23)[C@@H](CC)C1,4.19
4,CC(=O)Oc1c(C2CCN(CCCCNC(=O)c3ccc(NC(=O)c4ccc(Cl)cc4)cc3)CC2)ccc2ccccc12,3.43
5,O=C(Nc1cccc(C(F)(F)F)c1)c1cccc2nc(C(F)(F)F)[nH]c12,19.4
6,CC(C)Cc1nc2nc(N)nc(N)c2cc1C(C)C,1.84
7,O=C(c1ccc(Cl)cc1)C1CCN(CCCOc2ccc3c(c2)CCNCC3)CC1,1.04
8,COc1ccc(O)cc1/C=N/Nc1ccnc2cc(Cl)ccc12,7.1
9,CC(C)CNCc1ccc(-c2cccc(CN(CCN(C)C)C(=O)NCCc3ccccc3)c2)cc1,-0.22
10,Oc1cccc(CCNCCCCCCNCCc2ccc(Cl)cc2)c1,2.27
11,Cc1ccccc1CNc1nccc(NCCC(=O)Nc2ccccc2)n1,4.53
12,O=C(Nc1ccc(Oc2cccnc2)cc1)C1CCN(Cc2cc(Cl)ccc2O)CC1,2.3
13,CN(C)CCOc1cc(NC(=O)Nc2ccc(-c3ccncc3)c(C(F)(F)F)c2)ccc1Cl,9.9
14,Fc1cccc(Nc2nc(NCCc3ccc(Cl)cc3)nc(Nc3cccc(F)c3)n2)c1,2.39
15,Cc1cc2nc(-c3ccc(C(=O)NCCCc4ccccc4)cc3)[nH]c2cc1C,9.41
16,Cc1ccc2nc(N/C(N)=N/C(=O)NC3CCCCC3)nc(C)c2c1,3.24
17,Cc1cccc2nc(-c3ccc(-c4cccc(NC(=O)C(C)CN(C)C)c4)s3)[nH]c12 (stereo not given),-0.15
18,COc1c(C(=O)NC2CCN(Cc3ccccc3)C2)cnc2ccccc12 (stereo not given),11.8
19,Cc1cc(F)ccc1N(c1nc(-c2cc(Cl)ccc2Cl)cs1)C1CCNC1 (stereo not given),8.82
20,CNC(=O)COc1cc(C)c(C2CCN(CCCCNC(=O)c3ccc(-c4ccc(C(F)(F)F)cc4)cc3)CC2)cc1C,2.41

# Target: Hexose transporter 1 (Plasmodium falciparum) (UniProt O97467)
# Experiment: ST_JUDE_LEISH: Cytotoxicity at 2uM final concentration against transgenic Leishmania Mexicana promastigotes LmPfHT that are glucose transport deficient and complemented with the Plasmodium falciparum hexose transporter. Activity is measured by DNA content using SYBR green in vitro
# Format: functional
row,SMILES,inhibition [%]
1,O=C(/C=C/c1cc([N+](=O)[O-])ccc1Cl)N1CCC(CCN2CCC(c3c[nH]c4ccccc34)CC2)CC1,3.61
2,O=C(Nc1ccc(OC2CCN(Cc3ccsc3)C2)c(Cl)c1)c1ccc2ncccc2c1 (stereo not given),0.74
3,C=CCc1ccccc1OCC(O)CN(C1CCCCC1)C1CCCCC1 (stereo not given),-2.31
4,CC(=O)c1ccc2nc[nH]c(=O)c2c1,96.3
5,CC(C)S(=O)(=O)N1CCN(Cc2ccc3c(c2)nc(NC(=O)c2ccsc2)n3C[C@H](O)c2ccccc2)CC1,1
6,Cc1ccc(/C=C/C(=O)N2CCC(CCN3CCC(c4c[nH]c5ccccc45)CC3)CC2)cc1C,1.19
7,Cc1nc(N)nc(N)c1OCCCCCCOc1ccccc1,4.83
8,CCNc1cc(C(=O)N[C@@H](Cc2ccccc2)[C@H](O)CNCc2cccc(-n3ccnc3)c2)cc(N2CCCC2=O)c1,-0.52
9,N[C@@H](CCNC1CCN(c2cccc(C(F)(F)F)c2)CC1)Cc1ccc(F)c(F)c1,54.5
10,CN(C)c1ccc(CN2CCC(NC(=O)c3ccc(-c4ccccc4Cl)s3)CC2)cc1,1.07
11,Cc1cc(-c2ccc3c(c2)CCN(CCCOc2ccc4c(c2)CCN4C(=O)/C=C/c2ccccc2Cl)CC3)no1,12
12,NC1CCCN(Cc2cccc(-c3ccc(-c4nc5ccccc5[nH]4)s3)c2)C1 (stereo not given),0.63
13,COc1cc(CCOc2c(C)nc(N)nc2N)cc(OC)c1OC,0.7
14,S=C(NCCCCCN1CCC(c2c[nH]c3ccccc23)CC1)Nc1cc(Cl)cc(Cl)c1,-0.55
15,Cc1c(C)n(C2CCCC2)c2ncnc(OC3CCN(CC(=O)NCC4CC4)CC3)c12,5.47
16,Cn1cncc1C(=O)Nc1cccc(-c2ccc(-c3nc4ccccc4[nH]3)cc2)c1,-2.33
17,CCN(CC)Cc1cc(Nc2c3ccc(Cl)cc3nc3cccc(OC)c23)ccc1O,11.1
18,Cc1cccc(NC(=O)NCc2ccccc2)n1,1.46
19,Cc1ccccc1C1CCN(C2CCC(NC(=O)/C=C/c3ccccc3C(F)(F)F)CC2)CC1 (stereo not given),-0.14
20,O=C(NCCN1CCCCC1)c1ccc(Nc2nccc(Nc3ccc(Oc4ccccc4)cc3)n2)cc1,8.31

row,SMILES,inhibition [%]
1,CCOC(=O)Cn1ccc2c(NCc3ccccc3)nc(C)nc21,1.38
2,Cc1cc(-c2ccc(O)c(CNC3CCCCC3)c2)cnc1N,10.3
3,CCCCCCCN1CC[C@@H](CCCc2ccnc3ccc(OCCCCN/C(N)=N/O)cc23)[C@@H](CC)C1,2.68
4,CC(=O)Oc1c(C2CCN(CCCCNC(=O)c3ccc(NC(=O)c4ccc(Cl)cc4)cc3)CC2)ccc2ccccc12,3.63
5,O=C(Nc1cccc(C(F)(F)F)c1)c1cccc2nc(C(F)(F)F)[nH]c12,24.2
6,CC(C)Cc1nc2nc(N)nc(N)c2cc1C(C)C,4.17
7,O=C(c1ccc(Cl)cc1)C1CCN(CCCOc2ccc3c(c2)CCNCC3)CC1,4.76
8,COc1ccc(O)cc1/C=N/Nc1ccnc2cc(Cl)ccc12,5.98
9,CC(C)CNCc1ccc(-c2cccc(CN(CCN(C)C)C(=O)NCCc3ccccc3)c2)cc1,1.83
10,Oc1cccc(CCNCCCCCCNCCc2ccc(Cl)cc2)c1,2.44
11,Cc1ccccc1CNc1nccc(NCCC(=O)Nc2ccccc2)n1,2.1
12,O=C(Nc1ccc(Oc2cccnc2)cc1)C1CCN(Cc2cc(Cl)ccc2O)CC1,4.55
13,CN(C)CCOc1cc(NC(=O)Nc2ccc(-c3ccncc3)c(C(F)(F)F)c2)ccc1Cl,9.02
14,Fc1cccc(Nc2nc(NCCc3ccc(Cl)cc3)nc(Nc3cccc(F)c3)n2)c1,2.12
15,Cc1cc2nc(-c3ccc(C(=O)NCCCc4ccccc4)cc3)[nH]c2cc1C,9.39
16,Cc1ccc2nc(N/C(N)=N/C(=O)NC3CCCCC3)nc(C)c2c1,4.89
17,Cc1cccc2nc(-c3ccc(-c4cccc(NC(=O)C(C)CN(C)C)c4)s3)[nH]c12 (stereo not given),1.85
18,COc1c(C(=O)NC2CCN(Cc3ccccc3)C2)cnc2ccccc12 (stereo not given),9.19
19,Cc1cc(F)ccc1N(c1nc(-c2cc(Cl)ccc2Cl)cs1)C1CCNC1 (stereo not given),7.41
20,CNC(=O)COc1cc(C)c(C2CCN(CCCCNC(=O)c3ccc(-c4ccc(C(F)(F)F)cc4)cc3)CC2)cc1C,2.32
